103 compounds from ChEMBL document CHEMBL4513216, “Probing the Open Global Health Chemical Diversity Library for Multistage-Active Starting Points for Next-Generation Antimalarials” (ACS Infect Dis, 2020) can be followed below.

Structures are written as SMILES. Out of some 65,000 compounds screened, about 2,100 (3.2%) showed an effect of 50% or more. The median lay at about -52%. Only a selection was taken, and strong results are over-represented in it overall.

This test deals with Plasmodium falciparum. The experiment in a line: Screen against P. falciparum Asexual Blood Stage (ABS), at 5uM. Type of test: functional, Dd2. The note with it: tested at 5 uM.
Consider `Cn1cc(C2SCC(=O)Nc3c2c(=O)[nH]n3C2CCOCC2)cn1` (stereo not drawn), for which the INHIBITION was -57.4%.
In the case of `c1ccc(Oc2cccc(OC34CCCN(CC3)C4)c2)cc1` (stereo not drawn) it was 76.9%; in that of `Cc1ccc(CC(=O)N2CCN(C(C)c3ccccc3F)CC2)cn1` (stereo not drawn), -146%.
Turning to `COc1ccccc1OCC(=O)N1CCN(Cc2noc(C)n2)CC1`, the INHIBITION is -68.9%.
Turning to `OCc1csc(N2CCCC(COc3cccc(F)c3)C2)n1` (stereo not drawn), the INHIBITION worked out at 81.2%.
The figure for `CC(C)(N)C(=O)N1CCCC1c1cncc(Oc2ccccc2)n1` (stereo not drawn) is 78.6%; for `Cc1noc(C)c1CN1C[C@@H]2OCCN(Cc3cnn(C)c3)[C@@H]2C1` it is -2.02%.
The figure for `CC[C@@H]1N(Cc2cccnc2)CCC[C@]12CCC(=O)N2C` is -25.2%.
Consider `COCCN1CCN(c2cccc(C)n2)Cc2ccc(C)nc21`, for which the INHIBITION was -14.7%.
With `O=C(NCCc1ccccn1)[C@@]12CCO[C@@H]1CCN(CC1CC1)C2`, the INHIBITION is recorded as 30.8%.
The figure for `O=C(N1CCCO1)[C@@]12CCO[C@@H]1CCN(Cc1cccnc1)C2` is -54.2%.
With `CC(C)c1cc(N2CCCC3(CCN(C)C3)C2)ncn1` (stereo not drawn), the INHIBITION came to -28.1%.
In the case of `O=C(NCc1ccccn1)[C@]12COC[C@H]1CN(Cc1ccsc1)C2` it was -42.4%.
The figure for `CN1CCCC(c2cncc(-c3cccc(C(F)(F)F)c3)n2)C1` (stereo not drawn) is 77.3%.
The figure for `Cc1nc(N)nc(C)c1CC(=O)N1CCCN(CC2CC2)C(C(C)C)C1` (stereo not drawn) is -198%.
For the compound `Cn1cc(CN2C[C@H](Oc3ncccc3F)[C@H]3OCCC[C@H]32)cn1`, the INHIBITION was found to be -37%.
The figure for `CC(C)N1CCO[C@H]2CN(Cc3cc[nH]n3)C[C@H]21` is -62.4%.
The figure for `Cc1ccccc1CC(=O)N1C[C@@H](O)[C@H](N2CCN(C)CC2)C1` is -87.9%; for `O=C(Cc1ccccn1)N1CCN2C[C@H](OCCN3CCCC3)C[C@H]2C1` it is 2.21%; for `Cc1n[nH]c(C)c1CNC(=O)c1cn(CCC2CCCCN2)nn1` (stereo not drawn) it is -24.9%.
The figure for `COC(=O)NCCC(=O)NC(C)Cc1cccc(Br)c1` (stereo not drawn) is -15.7%; for `Cc1ncsc1CN1C[C@@H](OCc2ccncc2)[C@H]2OCCC[C@H]21` it is -190%.
In the case of `CCCn1ncc(CN2CCCC(C(=O)c3ccc(Cl)cc3C)C2)c1C` (stereo not drawn), the INHIBITION is 78.4%.
The figure for `CC(C)CN1CCC2(CC1)C(=O)Nc1ccc(C(=O)N(C)C)cc12` is -21.2%.
In the case of `COc1ccc(CNC(C)Cn2cccn2)cc1OC` (stereo not drawn) it was -66.8%.
As for `C[C@@H]1CN(C2CCN(c3ccccc3F)CC2)CC[C@]1(C)O`, the INHIBITION was 87.7%.
In the case of `CC(N)Cc1ccccc1Sc1ccccc1` (stereo not drawn) it was 78.3%; in that of `CN(C)[C@@H]1CN(C(=O)Cc2ccccc2)[C@@H]2CCCO[C@H]12`, -9.86%; in that of `O=C(N[C@H]1CN[C@H]2CCCO[C@H]21)c1ccno1`, -87.2%.
In the case of `COc1ccc(F)cc1CN1CCC(O)(CN2CCCCC2)C1` (stereo not drawn) it was 70.9%; in that of `CNC(=O)c1ccc2c(c1)C1(CCN(C(C)C)CC1)C(=O)N2`, -45.1%; in that of `CCc1cc(CN(C)C(=O)CN2CC(c3ccccc3)CC2=O)on1` (stereo not drawn), -13.6%.
The figure for `CS(=O)(=O)CCCNCc1c(Cl)cccc1N1CCCC1` is 72%; for `O=C1[C@H]2CN(Cc3ccoc3)C[C@@H]2CCN1Cc1cccnc1` it is -121%; for `c1ccc(O[C@H]2CO[C@@]3(CCCN(Cc4nccs4)C3)C2)nc1` it is -90.3%.
As to `Cc1nc(CN2CCOC3(CCCC3)C2)oc1C`, the INHIBITION is listed as -101%.
The figure for `c1cncc(COC[C@@H]2CCC[C@]23CNCCO3)c1` is -12.9%; for `Cc1cn2c(n1)C(CNCc1ccc(C)s1)CCC2` (stereo not drawn) it is 91.1%; for `CC(C)(C)c1cn2c(n1)C(CNCc1ccccn1)CCC2` (stereo not drawn) it is 92.9%.
In the case of `c1ccc(N2CC[C@@H]3CN(Cc4ccncc4)CCO[C@@H]3C2)cc1` it was -57.3%; in that of `CN(C)CCN1CCN(Cc2cccs2)Cc2cccnc21`, 77.1%.
In the case of `CC(C)(C)C(=O)N1C[C@H](c2ccsc2)[C@H]2CN(C3CCCCC3)CC[C@H]21` it was 77.3%; in that of `CC(C(=O)N1CCCC1)N1CCCN(C(=O)Oc2ccccc2)CC1` (stereo not drawn), -54.8%.
For `Cc1noc([C@H]2C[C@H]3OCC[C@H]3N(Cc3ccncc3)C2)n1`, the INHIBITION is given as -164%.
Turning to `COc1ccc(CC(=O)N2CCC[C@@H](N)[C@@H]2c2ccccc2F)cc1`, the INHIBITION is recorded as 80.9%.
In the case of `O=C(NCc1ccccn1)[C@@]12CCO[C@@H]1CCN(C1CCCC1)C2` it was -21.2%.
In the case of `COc1ccc2[nH]c(CNc3cc(C4CCNCC4)nc(C)n3)cc2c1` it was 84.1%; in that of `CCn1ncc(CN2CCCC(C(=O)c3ccc(Cl)cc3)C2)c1C` (stereo not drawn), 70.5%; in that of `CCc1noc(CN(C)CCC(=O)Nc2ccc(C#N)c(Cl)c2)n1`, 11.3%.
The figure for `CC(c1ccc(F)cc1)N1CCN(Cc2ccc(C#N)cc2)CC1` (stereo not drawn) is -14.8%; for `O=C1NCC2(CCCN(Cc3ccncc3)C2)Oc2ccccc21` (stereo not drawn) it is -7.11%; for `Cc1noc(C)c1CC(=O)N1CCN(Cc2cscn2)CC1` it is -151%.
Turning to `c1cnc(N2C[C@H]3CCN(Cc4ccncc4)C[C@H]3C2)nc1`, the INHIBITION is listed as -82.6%.
As to `Cc1ccc(CCN[C@@H]2c3ccccc3C3(CCNCC3)[C@H]2O)s1`, the INHIBITION is reported as 87.1%.
In the case of `Cc1cc(CN2C[C@@H]3CN(C(=O)c4ccco4)CCO[C@@H]3C2)no1` it was -45%; in that of `COc1ncccc1CN1C[C@H]2CCN(c3ncccn3)C[C@H]2C1`, -39%.
Turning to `N#CC1CCCN(c2nc(-c3ccccc3)nc3c2CCNCC3)C1` (stereo not drawn), the INHIBITION was determined as 79.9%.
The figure for `CCN(CC)CCN1CCO[C@H]2[C@@H](OCc3ccccn3)CC[C@@H]21` is -115%; for `CC(C)N1CCCC1c1nc(N(C)C)ncc1I` (stereo not drawn) it is 70.7%.
In the case of `Cc1cc(CN2C[C@@H]3COC[C@]3(CNC(=O)N(C)C)C2)no1` it was -94.8%; in that of `Cc1ccc(-c2ccc(C3CNCCO3)nc2)cc1` (stereo not drawn), 83.5%; in that of `Cc1nc(O)cc(CN2CC=C(c3cnn(-c4ccccc4)c3)CC2)n1`, -90.2%.
In the case of `CN1CCO[C@H]2CN(C(=O)c3ccncc3F)C[C@H]21` it was -54.5%; in that of `Oc1ccc(Cl)cc1CNCc1ccccc1Cl`, 76.4%; in that of `CC1CN(C)CCN1C(=O)COc1cccc(Oc2ccccn2)c1` (stereo not drawn), -65.8%.
As for `Cc1ccc(CN(c2cc(C)nc3nc(C(F)(F)F)nn23)C2CC2)cc1`, the INHIBITION stood at 94%.
The figure for `O=C(C1CCC1)N1CC[C@]2(O)CCN(Cc3ncccn3)C[C@@H]2C1` is -55.6%; for `Cn1cc(CN2CC[C@]3(C[C@H](Oc4ccccn4)CO3)C2)cn1` it is -20.3%.
In the case of `c1ccc(CO[C@@H]2CN(Cc3nccs3)[C@@H]3COC[C@@H]32)nc1` it was -84.8%; in that of `CCN(CC)c1nc(Nc2cccc(C(C)O)c2)nc2ccccc12` (stereo not drawn), 84.5%; in that of `Fc1ccc(OCCNC2CCN(Cc3ccncc3)CC2)c(F)c1`, 74.2%.
The figure for `COCCCN1CCCC12CCN(c1ncccn1)CC2` is -22.9%; for `CNC(C)Cc1ccccc1Sc1ccc(O)cc1` (stereo not drawn) it is 88.2%; for `CN1CCN2C(=O)N(C3CCOCC3)C[C@H]2C1` it is -99.7%.
For the compound `CN(C(=O)Cc1ccn(C)c1)C1CCCN(C2Cc3ccccc3C2)C1` (stereo not drawn), the INHIBITION is listed as -32.4%.
For `COc1cccc([C@H]2CN(C(C)=O)[C@@H]3CCN(Cc4ccsc4)C[C@H]23)c1`, the INHIBITION worked out at 73.9%.
On to `CCNC(=O)NC[C@H]1C[C@@H]2CCN1C[C@@H]2c1cc(-c2cccs2)nn1C`, for which the INHIBITION is -58.2%.
As to `CCC1CN(C(=O)c2ccc(Cl)cc2O)CCN1C(C)C` (stereo not drawn), the INHIBITION is 73.3%.
In the case of `c1c[nH]c2nc(C3CCNCC3)nc-2c1` it was -162%.
In the case of `Cc1noc(C)c1CN1C(=O)[C@@H]2CC[C@H]1CN(Cc1cscn1)C2` it was -41.1%; in that of `CN(Cc1nccs1)c1nc(-c2ccccn2)nc2c1CCNCC2`, 83.7%.
The figure for `CCc1nc(CN2CCCN(C(=O)Cc3cccs3)CC2)cs1` is 3.65%; for `COCCN(C)Cc1cc(Cl)ccc1OCC(O)CN1CCCCCC1` (stereo not drawn) it is 83.9%; for `Cc1noc(C)c1CN(C)C(=O)C1CCCCN1CC(C)C` (stereo not drawn) it is 21.5%.
On to `c1ccc(O[C@@H]2CO[C@@]3(CCCN(CC4CCOCC4)C3)C2)nc1`, for which the INHIBITION was 3.78%.
Turning to `c1cnc(N2CCOCC3(CNCCO3)C2)nc1` (stereo not drawn), the INHIBITION was found to be -4.23%.
The figure for `CC(Cn1cncn1)NCc1csc2c1CCCC2` (stereo not drawn) is -42.7%; for `CC(O)CN1CCC(CNCc2ccc(OC(F)(F)F)cc2)CC1` (stereo not drawn) it is 86.9%.
In the case of `CC[C@H]1CN2CC[C@H]1C[C@@H]2CNCc1ccc(OC(F)(F)F)cc1` it was 85.7%.
For `N#Cc1cccc(OC23CCCN(CC2)C3)c1` (stereo not drawn), the INHIBITION was found to be -31.3%.
In the case of `O=C1C[C@@H]2[C@H](CCN2Cc2ccccn2)N1Cc1ccncc1` it was 19.2%; in that of `CN(Cc1cccc(F)c1)C(=O)CS(=O)(=O)Cc1c(Cl)cccc1Cl`, 82.7%; in that of `COc1c(CNCCc2c[nH]c3ccccc23)c(C)nn1C`, -60.7%.
In the case of `CN1CCN(Cc2ccco2)Cc2cccnc21` it was -15.8%.
In the case of `Fc1cnc(N2CCN3C[C@H](Oc4cccnc4)C[C@H]3C2)nc1` it was -61.4%; in that of `COc1cc(C2SCC(=O)Nc3ccsc32)cc(OC)c1OC` (stereo not drawn), -0.914%.
As for `c1coc(CN2CC[C@@H]3O[C@@H](COCc4ccncc4)CC[C@@H]32)c1`, the INHIBITION was -70.4%.
In the case of `COc1cccc([C@@H]2CCN(Cc3ccc4ccccc4n3)C[C@H]2O)c1` it was -17.2%; in that of `COc1cc(C2(C(=O)NCCn3ccnc3)CCCC2)ccc1C`, 50%; in that of `CC(C)=CCN1C(=O)[C@@H]2CC[C@H]1CN(Cc1cccnc1N)C2`, -11.1%.
In the case of `COCC(=O)N1CC[C@H]2[C@H]1CCN2CC(C)C` it was -34.8%; in that of `Cn1ncc2c(NC3CN4CCC3CC4)nc(-c3ccncc3)nc21` (stereo not drawn), 0.572%; in that of `CN(C)CCOCc1cncc2c1CCN(C1CCOC1)C2` (stereo not drawn), -63.4%.
